The structures appear in SMILES notation. This is part of a sample that, as a whole, favours compounds with a hit. Of some 83,000 tested, about 20% had one in any assay.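 96-well plates, one dose, 48 hours. Percent growth reported; active if below 10.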 Unmarked numbers belong to inactive results. Active and inactive are the calls of the source.

Test systems include SR leukemia; RPMI-8226 leukemia; OVCAR-8 ovarian; OVCAR-5 ovarian; OVCAR-4 ovarian; SK-OV-3 ovarian; IGROV1 ovarian; OVCAR-3 ovarian; HS 578T breast; NCI/ADR-RES ovarian; T-47D breast; BT-549 breast; MDA-MB-435 melanoma; SW-620 colon; MCF7 breast; HCT-116 colon; HCC-2998 colon; KM12 colon.
Common to all, as to test: NCI-60 one-dose screen, 48 h (100 = growth as untreated, 0 = no growth, -100 = all killed)
Common to all, as to conditions: 10 µM unless noted

Consider `Nc1nc(=O)n([C@H]2CC=C(CO)O2)cc1F`, for which the growth in the test with SR leukemia is 86.1%; with RPMI-8226 leukemia, 101%; in the test on OVCAR-8 ovarian it was 99.7%; in the test with OVCAR-5 ovarian, 89.3%; with OVCAR-4 ovarian, 107%; in the test on SK-OV-3 ovarian, 101%. Further, the growth was 95.2% in the test on IGROV1 ovarian; 104% with OVCAR-3 ovarian; 83.6% with HS 578T breast; 104% with NCI/ADR-RES ovarian; 98.6% with T-47D breast; 114% in the test on BT-549 breast. The growth with MDA-MB-435 melanoma is 97.8%; with SW-620 colon it was 90.5%; with MCF7 breast, 95.8%; with HCT-116 colon, 108%; in the test on HCC-2998 colon it was 104%; in the test on KM12 colon, 103%.
Regarding `C[C@@H]1N=C(c2ccc(Cl)cc2Cl)Nc2nc3ccccn3c2C1=O`, the growth in the test on SR leukemia was 33%; with RPMI-8226 leukemia it was 75.2%; in the test with OVCAR-8 ovarian it was 68.1%; with OVCAR-5 ovarian, 91.2%; in the test on OVCAR-4 ovarian, 89.5%; in the test on SK-OV-3 ovarian, 50.1%. Besides, the growth was 41.9% in the test with IGROV1 ovarian; 2.44% (active) with OVCAR-3 ovarian; 52% with HS 578T breast; 44.5% in the test with NCI/ADR-RES ovarian; 64.3% in the test on T-47D breast; 55.6% in the test with BT-549 breast. In addition, the growth in the test with MDA-MB-435 melanoma is -16.6% (active); with SW-620 colon, 25.2%; in the test on MCF7 breast, 16.8%; with HCT-116 colon, 28.1%; with HCC-2998 colon, 75.4%; with KM12 colon, 23.8%.
As to `CCN1CCN(CCOc2ccc(CNc3ccc4nc(CCC5CCCCC5)[nH]c4c3)cc2)CC1`, the growth was 31.5% in the test on SR leukemia; -5.5% (active) in the test with RPMI-8226 leukemia; 38.2% in the test on OVCAR-8 ovarian; 58.7% in the test on OVCAR-5 ovarian; 48.2% in the test on OVCAR-4 ovarian; 87.1% in the test with SK-OV-3 ovarian. In addition, the growth in the test on IGROV1 ovarian was 40.9%; in the test on OVCAR-3 ovarian, 27.8%; in the test with HS 578T breast, 65%; in the test on NCI/ADR-RES ovarian it was 73.5%; in the test with T-47D breast it was -8.02% (active); in the test with BT-549 breast, 65.6%. The growth with MDA-MB-435 melanoma is -17.8% (active); in the test with SW-620 colon, 22.1%; in the test with MCF7 breast, 3.86% (active); with HCT-116 colon it was 17.9%; in the test on HCC-2998 colon it was 4.19% (active); in the test on KM12 colon, 47.1%.
For `CSc1nn2c(-c3cc4cc(Br)ccc4oc3=O)ccnc2c1C#N`, the growth was 94.7% with SR leukemia; 103% in the test on RPMI-8226 leukemia; 104% with OVCAR-8 ovarian; 112% in the test on OVCAR-5 ovarian; 101% with OVCAR-4 ovarian; 105% in the test with SK-OV-3 ovarian. In addition, the growth was 97.2% in the test on IGROV1 ovarian; 114% with OVCAR-3 ovarian; 109% in the test with HS 578T breast; 110% in the test with NCI/ADR-RES ovarian; 99.7% with T-47D breast; 105% in the test with BT-549 breast. Also, the growth with MDA-MB-435 melanoma is 101%; in the test on SW-620 colon, 103%; with HCT-116 colon it was 94.3%; in the test on HCC-2998 colon, 102%; in the test on KM12 colon, 107%.
With `O=C(Nc1ccc2c(c1)-c1ccccc1C2)C1CC(=O)N(c2ccc3c(c2)OCO3)C1` (configuration not stated), the growth in the test with SR leukemia is 77.2% [50 µM]; in the test with RPMI-8226 leukemia, 81.8% [50 µM]; in the test with OVCAR-8 ovarian, 28.5% [50 µM]; with OVCAR-5 ovarian it was 83.5% [50 µM]; with OVCAR-4 ovarian, 2.45% [50 µM] (active); in the test with SK-OV-3 ovarian, 76.1% [50 µM]. The growth with IGROV1 ovarian was 80.5% [50 µM]; with OVCAR-3 ovarian, 31.3% [50 µM]; in the test with HS 578T breast it was 31.7% [50 µM]; in the test on NCI/ADR-RES ovarian, 58.9% [50 µM]; in the test with T-47D breast, 52.8% [50 µM]; with BT-549 breast it was 80.3% [50 µM]. Besides, the growth with MDA-MB-435 melanoma was 70.7% [50 µM]; with SW-620 colon, 75.2% [50 µM]; in the test on HCT-116 colon, 36.8% [50 µM]; with HCC-2998 colon, 81% [50 µM]; with KM12 colon, 51.2% [50 µM].
As to `Nc1c(C(=O)c2ccc(Cl)cc2)sc(Nc2ccccc2)c1-c1nc2ccccc2s1`, the growth was 33.2% in the test on SR leukemia; 28.3% with RPMI-8226 leukemia; 23% in the test with OVCAR-8 ovarian; 46.4% in the test with OVCAR-5 ovarian; -9.61% (active) with OVCAR-4 ovarian; -0.592% (active) in the test on SK-OV-3 ovarian. In addition, the growth in the test on IGROV1 ovarian was 29.1%; in the test with OVCAR-3 ovarian, 4.1% (active); in the test with HS 578T breast, 32.4%; with NCI/ADR-RES ovarian it was 18.8%; in the test with T-47D breast, 11.8%; with BT-549 breast, 55.2%. Further, the growth with MDA-MB-435 melanoma is 16.7%; in the test on SW-620 colon it was 39.3%; with MCF7 breast, 43.9%; in the test with HCT-116 colon it was 13.9%; in the test with HCC-2998 colon, 67.5%; in the test with KM12 colon, 16.1%.
With `CCOc1ccccc1NC(=O)CCC(=O)OC`, the growth in the test with SR leukemia is 97.8%; in the test with RPMI-8226 leukemia, 104%; in the test with OVCAR-8 ovarian, 119%; in the test on OVCAR-5 ovarian it was 110%; in the test on OVCAR-4 ovarian, 95.4%; in the test with SK-OV-3 ovarian, 103%. The growth is 100% in the test on IGROV1 ovarian; 108% with OVCAR-3 ovarian; 106% in the test on HS 578T breast; 113% in the test on NCI/ADR-RES ovarian; 88.7% in the test on T-47D breast; 106% in the test with BT-549 breast. In addition, the growth was 102% with MDA-MB-435 melanoma; 104% in the test on SW-620 colon; 90.4% in the test with MCF7 breast; 97.5% in the test with HCT-116 colon; 99.5% in the test with HCC-2998 colon; 100% in the test on KM12 colon.
As to `O=[N+]([O-])c1ccc(Oc2cccc3c(Oc4ccc([N+](=O)[O-])cc4[N+](=O)[O-])cccc23)c([N+](=O)[O-])c1`, the growth in the test with SR leukemia is 77.5%; with RPMI-8226 leukemia, 95.6%; with OVCAR-8 ovarian, 77.7%; with OVCAR-5 ovarian, 109%; in the test on OVCAR-4 ovarian it was 87.8%; in the test on SK-OV-3 ovarian, 83.1%. The growth in the test with IGROV1 ovarian is 79.6%; with OVCAR-3 ovarian it was 95.2%; with HS 578T breast it was 88.1%; in the test with NCI/ADR-RES ovarian, 79.9%; in the test on T-47D breast, 81.7%; with BT-549 breast it was 82.4%. In addition, the growth is 106% in the test with MDA-MB-435 melanoma; 87.8% in the test on SW-620 colon; 76.6% with MCF7 breast; 83.1% in the test with HCT-116 colon; 110% in the test with HCC-2998 colon; 86.7% in the test with KM12 colon.
